PubChem BioAssay (NCI)
This is part of a sample that, as a whole, favours compounds with a hit. Of some 83,000 tested, about 20% had one in any assay.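 Method: cells in 96-well plates; compound added at one concentration; 48 h incubation; percent growth measured; values under 10 scored active.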 Unmarked numbers belong to inactive results. Activity calls are given as the source filed them.

Columns and labels:
Assay in all cases: NCI-60 one-dose screen, 48 h (100 = growth as untreated, 0 = no growth, -100 = all killed)
Conditions in all cases: 10 µM unless noted
NCI-H23 lung = system: NCI-H23 lung
NCI-H226 lung = system: NCI-H226 lung
NCI-H322M lung = system: NCI-H322M lung
HOP-62 NSCLC = system: HOP-62 NSCLC
NCI-H460 lung = system: NCI-H460 lung
HOP-92 NSCLC = system: HOP-92 NSCLC
NCI-H522 lung = system: NCI-H522 lung
A549/ATCC NSCLC = system: A549/ATCC NSCLC
786-0 renal = system: 786-0 renal
COLO 205 colon = system: COLO 205 colon

SMILES	growth (NCI-H23 lung)	growth (NCI-H226 lung)	growth (NCI-H322M lung)	growth (HOP-62 NSCLC)	growth (NCI-H460 lung)	growth (HOP-92 NSCLC)	growth (NCI-H522 lung)	growth (A549/ATCC NSCLC)	growth (786-0 renal)	growth (COLO 205 colon)
CCOc1ccc(NC(=O)c2ccccc2-c2ccccc2C(=O)O)cc1	109%	104%	106%	106%	113%	106%	104%	107%	105%	113%
CC[C@]12C=CCN3CC[C@@]4(c5cc([C@H]6CCC(=O)N6)c(OC)cc5N(C)[C@H]4[C@@](O)(C(=O)OC)[C@@H]1OC(C)=O)[C@@H]32	100% [2.5 µM]	92.7% [2.5 µM]	99.8% [2.5 µM]	98.1% [2.5 µM]	107% [2.5 µM]	98.5% [2.5 µM]	93% [2.5 µM]	100% [2.5 µM]	104% [2.5 µM]	108% [2.5 µM]
C(=C\c1c[nH]c2ccccc12)/c1ccc2ccccc2n1	91.3%	76.5%	77.5%	89.6%	79.7%	61.3%	53.8%	63.3%	77.8%	84.4%
COc1cc(/C=N/NC(=S)NNC(=S)NC2CCCCC2)cc(OC)c1OC	97.4%	91.2%	93.7%	94.8%	97.1%	91.2%	89.3%	100%	102%	102%
CN1CCN(CC#CCn2c3c(c4ccccc42)C[C@]2(C)[C@H]4CC[C@@H]5[C@H]6[C@H]7OC(=O)[C@@]6(CCC7(C)C)CC[C@@]5(C)[C@]4(C)CC[C@H]2C3(C)C)CC1	92.7%	91.6%	106%	95.2%	98.6%	67.4%	102%	58.6%	107%	108%
C[C@]12CC[C@@H]3c4ccc(O)cc4CC[C@H]3[C@@H]1C[C@H](O)[C@@H]2O	91.2%	85%	88.7%	94.2%	95.2%	99.2%	98.3%	97.9%	106%	102%
COc1ccc(C2c3ccccc3NC(=O)N2C2CCN(C)CC2)c(OC)c1 (stereo not given)	100%	94.1%	95.9%	101%	101%	79.9%	89.5%	103%	102%	106%
C=C(C)[C@@H]1CC[C@]2(C)CC[C@]3(C)[C@H](CC[C@@H]4[C@@]5(C)CCCNC(C)(C)[C@@H]5CC[C@]43C)[C@@H]12	94.1%	96.5%	99.5%	101%	48.4%	76.6%	106%	51.3%	102%	8.77% (active)
N#C/C(=C\c1ccc(-c2ccccc2)o1)c1nc(-c2ccco2)cs1	82.7%	81.3%	84.6%	98.6%	85%	87.4%	93.8%	101%	106%	104%
N=C(N)c1ccc(S(N)(=O)=O)cc1	93.6%	101%	96.2%	87.1%	113%	93.6%	91.8%	91.9%	90.8%	122%
Cn1cc(-c2nc(-c3cn(C)c4ncccc34)cs2)c2cc(F)ccc21	43.3%	68.8%	57%	53.7%	15.8%	72.4%	-0.482% (active)	38.1%	45.9%	31.3%
COc1cc2c(cc1-c1c(C)noc1C)ncc1nc(C3CCCCC3)n([C@@H](C)COC(F)F)c12	56.8%	55.5%	41.9%	28.6%	53%	27.7%	26.2%	33.2%	42.8%	9.21% (active)
O=c1[nH]ncc(Br)c1Br	-57% (active)	112%	94.7%	90.2%	65.9%	62.3%	-41.3% (active)	69.3%	71.6%	22.4%
